Among all 350,000 compounds or so, about 31,000 (8.9%) were called active. Where a call stands in place of a potency, no number is given. About 15% were inconclusive and are not listed. Many of the other results were omitted from the sample, so actives are more common in it than they were. Values without a mark were called inactive. The call rests on the fitted dose curve; in most records, active means well fitted inhibition curve with a large enough effect; inconclusive means small, poorly fitted or top-dose-only effect; inactive means no such curve, though single readings can be large or run the other way.
Potency means the concentration at half of the fitted maximal effect.

Histone-lysine N-methyltransferase EHMT2 (Homo sapiens), sequence (Q96KQ7 913-1193 limits assumed): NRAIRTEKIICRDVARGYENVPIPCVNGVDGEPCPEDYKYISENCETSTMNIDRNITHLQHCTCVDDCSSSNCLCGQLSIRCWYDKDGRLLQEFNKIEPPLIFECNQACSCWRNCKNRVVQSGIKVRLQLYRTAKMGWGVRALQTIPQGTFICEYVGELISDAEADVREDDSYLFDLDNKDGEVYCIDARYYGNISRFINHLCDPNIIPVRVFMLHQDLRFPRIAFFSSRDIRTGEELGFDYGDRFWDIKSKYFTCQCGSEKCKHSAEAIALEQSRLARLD

The experiment addresses Histone-lysine N-methyltransferase EHMT2 (Homo sapiens) (UniProt Q96KQ7). The experiment in a line: qHTS Assay for Inhibitors of Histone Lysine Methyltransferase G9a. Further: nearly all actives have a fitted effect of over 75% in size. As to conditions: G9a H3K9 monomethylation, AlphaScreen, 2 h; series mostly up to 59 µM. A digest of the protocol: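 Compounds were preincubated with 20 nM G9a for 15 min, after which biotinylated H3K9 peptide (500 nM) and SAM (20 uM) started a 2 h room-temperature reaction. Monomethylated product was quantified by antibody-based AlphaScreen chemiluminescence.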
(qHTS replaces the single test concentration by a dilution series.)
With `COc1ccc(-c2cc(C(F)(F)F)n3nc(-c4ccccc4)cc3n2)cc1OC`, the Potency entry was “inactive”. The same measure, in the same setting: then `CN(C)CCOC1c2ccccc2-c2ccccc21`, with 22.4 µM (active).

As to `Cc1nc2ccccc2c(=O)n1-c1ccc(NS(=O)(=O)c2ccc(F)cc2F)cc1`, the Potency result was “inactive”.

For `O=C(CSc1nnc(CNC(=O)c2ccc(F)cc2)o1)Nc1ccc2c(c1)OCO2`, the Potency entry is “inactive”. On the same count and under the same terms, then `Cc1ccc(C)c(N2CCN(C(=O)Cc3c(C(=O)O)c(C)cn3C)CC2)c1`, with “inactive”; and `CC(=O)N(Cc1cc(=O)[nH]c2ccccc12)c1ccc(C)cc1C`, with 31.6 µM (active); and `CCOc1ccc(C(=O)COC(=O)c2ccc(-n3cnnn3)cc2)cc1`, with “inactive”. Still for that read-out and setting: then `CCOC(=O)c1cnc2c(C)cc(C)cc2c1Nc1ccc(N2CCOCC2)cc1`, with 10 µM (active). Same read-out and setting: then `CCc1ccc(NC(=O)c2cc3c(=O)n(Cc4cccnc4)ccc3nc2C)cc1`, with “inactive”; and `O=C(CN(CC1CCCO1)C(=O)CNS(=O)(=O)c1ccc(Cl)cc1)NCc1ccccc1` (configuration not stated), with “inactive”.

With `CCCOC(=O)c1ccc(N2C(=O)c3ccccc3C2=O)cc1`, the Potency result was “inactive”. On the same count and under the same terms, then `NCCCC[C@@H]1NC(=O)[C@H](CCC(=O)O)NC(=O)c2cc([N+](=O)[O-])cc(I)c2NCC[C@@H](C(N)=O)NC1=O`, with 14.1 µM (active). In the case of `CN(C)C1=NC[C@H](Cc2ccccc2)N1CCc1ccc(F)cc1`, the activity, negative = inhibition was 16.6% [at 2.33 µM]. `CC(C)c1ccc(NC(=O)Cn2c3ncccc3c(=O)n2-c2ccccc2)cc1`: the Potency entry is “inactive”.

In the case of `CCC(=O)N1CCc2cc(S(=O)(=O)NC(CC(C)C)C(=O)NCCc3cccc(C)c3)ccc21` (configuration not stated), the Potency result was “inactive”. On the same count and under the same terms, under `CCOc1ccc(C(NC(=O)c2cc(OC)c(OC)c(OC)c2)c2cc(Cl)c3cccnc3c2O)cc1` (configuration not stated) stands “inactive”. Still for that read-out and setting: under `Cc1ccc2cc(C#N)c(NCCNC(=S)NCCCN3CCOCC3)nc2c1` stands 39.8 µM (active); under `Cc1nn(C)c(C)c1NS(=O)(=O)c1ccc(OC(F)(F)F)cc1`, “inactive”.

As for `O=C(/C=C/c1ccccc1)N/C(=C/c1ccccc1)C(=O)Nc1ccccc1O`, the Potency entry is “inactive”.

As to `CN1c2ccc(Cl)cc2-c2nc(SCC(=O)Nc3cc(F)ccc3F)ncc2S1(=O)=O`, the Potency entry was “inactive”. Same read-out and setting: then `COc1ccc(C(C)=O)cc1COC(=O)Cn1cnc2ccccc2c1=O`, with 50.1 µM (active). `CCCc1cc(=O)[nH]c(SCC(=O)c2c(N)n(CC(C)C)c(=O)n(C)c2=O)n1`: the Potency entry is “inactive”. The same measure, in the same setting: under `CC(C)(C)c1ccc(C(=O)Nc2ccc3c(c2)CCCN3C(=O)c2cccs2)cc1` stands “inactive”; under `Cc1ccc(-n2nc(CO)c(C(=O)NCCc3ccccc3)n2)cc1`, “inactive”. Same read-out and setting: under `O=C(C1CC1)N1CCN=C1SCc1ccc(Cl)cc1` stands “inactive”.

`CCOc1ccc(C2C(C(=O)O)c3ccccc3C(=O)N2CCN2CCOCC2)cc1` (configuration not stated): the activity, negative = inhibition was 1.66% [at 12.7 µM]. With `CN(CCNC(=O)c1cc2c(-c3ccccc3F)nn(C)c2s1)C1CCCCC1`, the Potency result was “inactive”. `CCC(C)NC(=O)/C=C/c1ccc(S(=O)(=O)NCc2ccco2)cc1` (configuration not stated): the Potency entry is “inactive”. Same read-out and setting: under `CN1CCN(c2oc(-c3ccc(COc4ccc(Cl)cc4)o3)nc2C#N)CC1` stands 11.2 µM (active).

As for `O=C(COc1ccc(Cl)cc1)Nc1ccc2oc(=O)ccc2c1`, the Potency result was “inactive”. The same measure, in the same setting: then `COc1ccc(-c2nnc3ccc(SCc4ccccc4)nn23)cc1`, with 70.8 µM (active). Take `O=C(/C=C/c1ccc(Cl)cc1)Nc1ccc(S(=O)(=O)Nc2ncccn2)cc1`: the Potency entry is “inactive”. On the same count and under the same terms, then `CCCOc1ccc(/C(O)=C2/C(=O)C(=O)N(CCN(C)C)C2c2ccc(OC)c(OC)c2)cc1` (configuration not stated), with 10 µM (active); and `CCc1ccc(OC(C)C(=O)Nc2ccc(S(=O)(=O)Nc3cc(C)on3)cc2)cc1` (configuration not stated), with “inactive”.

Consider `Cc1nc(N2CCOCC2)c2c(C(=O)NCc3cccc(Cl)c3)c(C)oc2n1`, for which the Potency result is “inactive”. The same measure, in the same setting: under `O=C(NCc1ccccc1Cl)C(=O)NCC1CCCN1S(=O)(=O)c1cccs1` (configuration not stated) stands “inactive”; under `Cc1nnc(NC(=O)CSc2nccn2-c2cccc(C)c2C)s1`, 50.1 µM (active). Still for that read-out and setting: under `CCCCNC(=O)CCNC(=O)c1ccc(C(C)(C)C)cc1` stands “inactive”.

As to `CCOc1cccc(NC(=O)C2CCCN(S(=O)(=O)c3ccc(OC)cc3)C2)c1` (configuration not stated), the Potency result was “inactive”.

Regarding `COc1ccc(-c2nc(CN3CCN(c4ncccn4)CC3)c(C)o2)cc1C`, the Potency result was “inactive”. For the compound `O=C(c1ccccn1)c1ncc(C(F)(F)F)cc1Cl`, the Potency entry was “inactive”.

`COc1ccccc1/C=C/C(=O)OCC(=O)NC1CCCCCC1`: the activity, negative = inhibition is 25.2% [at 2.33 µM].

Turning to `CC(C)C(C)(C#N)NC(=O)CSc1nncn1-c1ccccc1` (configuration not stated), the activity, negative = inhibition is 10.8% [at 102 µM]. For `O=C(CN1CCN(Cc2ccc(Cl)cc2)C1=O)NCc1ccc(F)cc1`, the Potency entry is “inactive”. `CC(NCC(=O)Nc1cc(Cl)cc(Cl)c1)c1ccccc1` (configuration not stated): the Potency result was “inactive”. Regarding `COc1ccccc1C1/C(=C(/O)c2ccc(OC(C)C)cc2)C(=O)C(=O)N1c1cc(C)on1` (configuration not stated), the Potency was 1.26 µM (active). On the same count and under the same terms, under `COc1ccc(-c2noc(CCCC(=O)NC3CCCC3)n2)cc1OC` stands 79.4 µM (active).

As for `Cc1ccc2c(c1)N(CC(=O)NCCc1ccc(Cl)cc1)C(=O)c1cccnc1O2`, the Potency entry was “inactive”.

In the case of `O=C(Nc1ccc(S(=O)(=O)N2CCCCC2)cc1)c1cnccn1`, the activity, negative = inhibition is 0.273% [at 102 µM]. On to `COc1ccc(Cl)cc1NC(=O)CSc1nc(-c2cccs2)cc(C(F)(F)F)n1`, for which the Potency entry is “inactive”. Same read-out and setting: under `CCOc1ccc(/C=N/NC(=O)CSc2ccccn2)cc1O` stands “inactive”. On the same count and under the same terms, under `COc1ccccc1CCNC(=O)C(=O)NCCC1CCCCN1S(=O)(=O)c1cccs1` (configuration not stated) stands “inactive”; under `CC(C)C(=O)Nc1ccc2oc(=O)ccc2c1`, “inactive”. As for `Cc1ccccc1-n1c(SCC(=O)NCc2cccs2)nnc1-c1ccncc1`, the activity, negative = inhibition was 2.97% [at 102 µM].

Take `Clc1ccccc1-c1cc(COc2ccc3ccccc3c2)no1`: the Potency entry is “inactive”. On the same count and under the same terms, under `CC(C)(C)NS(=O)(=O)c1ccc(NC(=O)C2CCCO2)cc1` (configuration not stated) stands “inactive”; under `CCc1ccc(C2C(C(=O)Nc3ccccc3)=C(C)Nc3c(C(=O)Nc4ccc(C)cc4)cnn32)cc1` (configuration not stated), “inactive”. The same measure, in the same setting: under `NC1=NC(c2cc(F)cc(F)c2)n2c(nc3ccccc32)N1` (configuration not stated) stands “inactive”; under `Cc1cc(C(=O)N/N=C/c2ccccn2)c2ccccc2n1`, 12.6 µM (active). For the compound `CCOc1ccc(NC(=O)CN(C)C(=O)c2c(C)noc2C)cc1OCC`, the activity, negative = inhibition is 2.91% [at 102 µM]. The same measure, in the same setting: under `CCOC(=O)C(=O)Nc1nc(-c2ccccc2)c(CC)s1` stands 8.29% [at 102 µM].

For the compound `Cc1ccc2nc(S(=O)(=O)O)[nH]c2c1`, the Potency was 89.1 µM (active). Turning to `FC(F)(F)c1cccc(Nc2ncnc3ccccc23)c1`, the activity, negative = inhibition was 8.16% [at 12.7 µM].

For the compound `CC(NC(=O)C1CCCN(S(=O)(=O)c2ccc(-n3cnnn3)cc2)C1)c1ccc(F)cc1` (configuration not stated), the Potency entry is “inactive”. Take `CCOC(=O)c1c(NC(=O)CSc2nnc(CNc3ccc(C)cc3C)o2)sc(C)c1C`: the Potency entry is “inactive”. On the same count and under the same terms, then `COc1ccc(-c2nc(Cn3c(=O)cc(C)c4c(C)nn(-c5ccccc5)c43)c(C)o2)c(OC)c1`, with “inactive”. Still for that read-out and setting: then `CC(=O)N1CCCc2cc(S(=O)(=O)N3CCC(C(=O)NCc4ccc(F)cc4)CC3)ccc21`, with “inactive”; and `CCC(=O)N1CCc2cc(Br)cc(S(=O)(=O)Nc3ccc(C)cc3C)c21`, with “inactive”. As to `COc1ccc(OCC(=O)Nc2nnc(-c3ccco3)s2)cc1`, the Potency was 50.1 µM (active). Turning to `Cc1ccc(C(=O)N2c3ncnn3C3(CCCCC3)[C@@H]3CCCC[C@@H]32)cc1`, the Potency result is “inactive”. As for `CCOC(=O)C1CCCN(S(=O)(=O)c2cc(-c3cc(C)no3)ccc2OC)C1` (configuration not stated), the Potency result was “inactive”. Still for that read-out and setting: then `CCn1c(COc2cccc(OC)c2)nnc1SCC(=O)N1CCOCC1`, with “inactive”. As to `Cc1ccn2c(=O)nc(SCC(=O)NCc3ccc(F)cc3)nc2c1`, the Potency entry is “inactive”. On the same count and under the same terms, then `CCCn1ccc2c(OCC(=O)NCc3ccc(F)cc3)cccc2c1=O`, with “inactive”; and `Cc1cc(NC(=O)CSc2nc(C(C)C)nc3sc4c(c23)CCC(C)C4)no1` (configuration not stated), with 1 µM (active).

As to `O=C(COC(=O)c1ccccc1C(=O)N1CCN(c2ccccc2)CC1)NCc1ccccc1`, the Potency result is “inactive”. Same read-out and setting: under `S=C(NCCc1ccccc1)N1CCCCC1` stands “inactive”; under `O=C1CCN(C(=S)NCCc2ccccc2)CC1`, “inactive”. On the same count and under the same terms, under `Cc1ccc(N(Cc2cc(=O)[nH]c3ccccc23)C(=O)CCl)cc1` stands 11.2 µM (active).

Take `COc1cccc(NC(=O)CN(C)C(=O)c2cc(C3CC3)nn2-c2ccccc2)c1`: the activity, negative = inhibition is 1.72% [at 2.33 µM]. `Cn1nc(-c2ccccc2)c(-c2ccccc2)c(C(=O)Nc2ccc(S(N)(=O)=O)cc2)c1=O`: the Potency entry was “inactive”. On the same count and under the same terms, under `CS(=O)(=O)N1CCc2cc(C(=O)Nc3ccccc3Br)ccc21` stands “inactive”; under `Cc1c(C)c(C)c(S(=O)(=O)NCCc2ccccn2)c(C)c1C`, “inactive”. Take `COc1cc2[nH]c(=S)n(Cc3ccc(F)cc3)c(=O)c2cc1OC`: the activity, negative = inhibition is 9.96% [at 102 µM]. The same measure, in the same setting: under `CN(C)CCn1c2c(c(SCC(=O)NCc3ccccc3)nc1=O)CCC2` stands -1.82% [at 102 µM]. Regarding `CCN(CC(=O)Nc1cc(Cl)ccc1C)C(=O)CSCc1ccccc1`, the Potency entry is “inactive”. On the same count and under the same terms, under `CCOc1ccc(NC(=O)NNC(=O)c2ccc(Cl)cc2Cl)cc1` stands “inactive”; under `Cc1ccc(-n2c(SCC(=O)Nc3cccc(F)c3)nc3c(oc4ccccc43)c2=O)cc1C`, “inactive”; under `Cc1ccc(-n2c(-c3ccc(Cl)cc3)n[nH]c2=S)cc1`, 1.41 µM (active). Regarding `C[C@@H](NC(=O)c1nc[nH]c1C(=O)N1CCN(C(=O)OC(C)(C)C)CC1)c1ccccc1`, the activity, negative = inhibition was 4.62% [at 2.33 µM].

Regarding `CC(OC(=O)Cc1ccc(F)cc1)C(=O)N1CCc2ccccc21` (configuration not stated), the Potency result was “inactive”. Same read-out and setting: then `COc1ccc(-c2cc(C(=O)NCc3cc(OC)c(OC)c(OC)c3)[nH]n2)cc1`, with “inactive”.

Take `CCCOc1ccc(-c2c(C(=O)N/N=C/c3ccco3)nnn2-c2nonc2N)cc1`: the Potency entry was “inactive”. In the case of `O=C(/C=C/c1cccc(C(F)(F)F)c1)N1CCN(c2ccccn2)CC1`, the Potency entry is “inactive”. As to `COc1ccc(C(=O)/C=C/Nc2ccccn2)cc1`, the activity, negative = inhibition was 11.7% [at 102 µM]. Turning to `O=C(Cc1ccc([N+](=O)[O-])cc1)Nc1ccc(C(=O)N2CCOCC2)cc1`, the Potency result is “inactive”. As to `COc1ccccc1-n1ccnc(SCC(=O)NC2CCCCC2)c1=O`, the Potency entry is “inactive”.

The values above are taken from PubChem BioAssay AID504332 (National Center for Advancing Translational Sciences (NCATS), 2011).
